# Measurements: PubChem BioAssay AID602250 (The Scripps Research Institute Molecular Screening Center, 2012)
# The campaign covered roughly 360,000 compounds. About 2,200 (0.61%) were called active.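 How the source made its calls: active means inhibition above a per-plate cutoff, the plate's mean sample inhibition plus 3 SD (cut at about 24% in these data); inactive means the rest.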 Many of the other results were omitted from the sample, so actives are more common in it than they were.
# Assay: nonselective inhibitors of ATP calcium response in CHO-K1, primary screen, counter-screen for M1 antagonist project, cell-based, Fluo-8 calcium fluorescence, full deck, 1536-well (AID 602250);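 further: 0% = DMSO plus EC80 ATP and 100% = DMSO alone without ATP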
# Conditions: CHO-K1 parental, ATP-induced calcium, Fluo-8 fluorescence; at 3 µM; active compounds read high
row,Structure (SMILES),inhibition
1,O/N=C(\C[n+]1ccccc1)c1ccc(Br)cc1,-7.88% (inactive)
2,C=CCSc1nsc(NC(=O)Nc2cccc(C(C)=O)c2)n1,24.7% (active)
3,CN(CC(=O)Nc1cccc(F)c1)C(=O)C1=COCCO1,9.82% (inactive)
4,O=C(Nc1ccccc1)c1ccc2nsnc2c1,29.9% (active)
5,COc1ccc(C)cc1NC(=O)CN1c2cccc3cccc(c23)S1(=O)=O,-7.85% (inactive)
6,CCCCC(=O)NCc1ccc(F)cc1,-1.22% (inactive)
7,Cc1cccc(C)c1Nc1nnc(SCC(=O)NCCCN2CCCC2=O)s1,-7.35% (inactive)
8,Cc1nn(-c2ccc(F)cc2)c(Cl)c1/C=C(/CCC(=O)O)c1nc2ccccc2s1,-3.61% (inactive)
9,Cc1ccc(NC(=O)c2oc(=O)c3ccccc3c2-c2ccccc2)c(C)c1,-9.65% (inactive)
10,COc1cc(-c2nnc(NC(=O)CS(=O)(=O)c3ccc(Cl)cc3)o2)cc(OC)c1OC,12.6% (inactive)
11,O=C(/C=C(O)/C=C/c1ccc(O)cc1)/C=C/c1ccc(O)cc1,31.8% (active)
12,O=C(NCCN=C1NS(=O)(=O)c2ccccc21)c1ccc(S(=O)(=O)N2CCOCC2)cc1,2.91% (inactive)
13,O=C(COc1ccc(F)cc1)N(CC1=CCS(=O)(=O)C1)c1ccccc1,-14.8% (inactive)
14,CS(=O)(=O)c1ccccc1C(=O)Nc1ccc2sccc2c1,-10.2% (inactive)
15,CCN(CC)CCn1c2c(c(SCC(=O)Nc3nc4ccccc4s3)nc1=O)CCCC2,28.3% (active)
16,COC(=O)c1ccccc1NC(=O)CN(Cc1ccc(Cl)cc1)S(C)(=O)=O,-17.4% (inactive)
17,CC(=O)c1ccc(NC(=O)CCNS(=O)(=O)c2cc(Br)cnc2N)cc1,0.07% (inactive)
18,COc1cc(O)c2c(=O)c3c(O)c(O)ccc3oc2c1OC,-9.49% (inactive)
19,Clc1cc(NC2CCCCC2)ncn1,0.49% (inactive)
20,COc1ccc(C(=O)NC2CC(C)(C)Cc3c2cnn3-c2ccccc2C)o1 (centres undefined),-6.41% (inactive)
21,O=C(c1ccc(S(=O)(=O)N2CCCC2)cc1)N1CCN(c2ccccc2F)CC1,-8.35% (inactive)
22,O=C(Nc1ccc(Cl)c(Cl)c1)c1ccccc1NC(=O)C1CC=CCC1C(=O)O (centres undefined),3.94% (inactive)
23,COc1cc(C(=O)NCCOC(=O)c2cccc(N(C)C)c2)cc(OC)c1OC,-4.91% (inactive)

row,Structure (SMILES),inhibition
1,CCc1nnc(NC(=O)CSCc2cc(=O)n3cc(C)sc3n2)s1,-12.4% (inactive)
2,COc1ccccc1OCC(=O)OCc1cc(-c2ccco2)on1,-11.2% (inactive)
3,O=C(C1CCCO1)N1CCN(S(=O)(=O)c2ccc(Br)cc2)CC1 (centres undefined),5.99% (inactive)
4,Cc1ccc(NC(=O)CN(C)CC(=O)Nc2cccc(F)c2)cc1[N+](=O)[O-],26.1% (active)
5,Cc1c(Cl)cccc1NC(=O)NCc1ccc(C)n1C,3.33% (inactive)
6,CC(=O)NCCc1ccc(S(=O)(=O)Nc2ccc(C)c(S(=O)(=O)N3CCOCC3)c2)cc1,11% (inactive)
7,O=C(c1ccc(F)cc1)N1CCC(n2nnc3ccccc32)CC1,5.53% (inactive)
8,COc1ccc(CCNc2nc3ccc(C)cc3n3cnnc23)cc1OC,-5.44% (inactive)
9,O=C(C1CC1)N1N=C2CCCCC2C1(O)C(F)(F)F (centres undefined),3.71% (inactive)
10,COc1ccc(N2C(=O)CC(Sc3n[nH]c(-c4ccc(C)cc4)n3)C2=O)cc1 (centres undefined),24.5% (active)
11,CCOc1ccccc1NC(=S)NC(=O)CCc1ccccc1,-6.79% (inactive)
12,CCNC(=S)NNC(=O)Cc1ccccc1,32.5% (active)
13,COc1ccccc1Cc1c(-c2ccc(Cl)cc2)nc2c3ccccc3ccn12,-20.1% (inactive)
14,CCC(C)CN1CCC(CO)(Cc2ccccc2Cl)CC1 (centres undefined),-1.43% (inactive)
15,N#Cc1c(N2CCCCC2)nc(N)c2c(N)nc(SCC(=O)O)cc12,-8.03% (inactive)
16,COc1ccc(N2CCN(C(=O)CNC(=O)c3ccc(C(C)(C)C)cc3)CC2)cc1,9.5% (inactive)
17,COc1ccc(OC)c(C2C3=C(N=c4s/c(=C\c5cccc(O)c5)c(=O)n42)c2ccccc2CC3)c1 (centres undefined),-5.43% (inactive)
18,Cc1cccn2c(=O)c3cc(C#N)c(=NC(=O)c4cccnc4)n(CC4CCCO4)c3nc12 (centres undefined),20.6% (inactive)
19,Cn1c(SCC(=O)NC2CCCCC2)nnc1-c1cc2ccccc2o1,-5.47% (inactive)
20,O=C(CCc1nnc(Cc2ccc3c(c2)OCO3)o1)NCCc1ccccc1Cl,-0.82% (inactive)
21,CC(=O)c1ccccc1NC(=O)CC1(CC(=O)O)CCCCC1,-2.82% (inactive)
22,CN(N)c1nc(N2CCCC2)nc(N2CCCC2)n1,25.6% (active)
23,C=CCC1(CC=C)CCCN1C(=O)c1cc(COc2ccc(-n3cncn3)cc2)on1,31.3% (active)

row,Structure (SMILES),inhibition
1,Cc1cccn2c(=O)c3cc(C(=O)NCCN4CCOCC4)c(=N)n(Cc4cccnc4)c3nc12,6.02% (inactive)
2,CC(C)(C)OC(=O)C[C@@H]1C/C=C\C[C@@H](CC(=O)NCCO)C(=O)N[C@H](Cc2c[nH]c3ccccc23)COC1=O,-11.8% (inactive)
3,COc1ccccc1C(=O)Nc1cccc(C(=O)N2CCOCC2)c1,-9.07% (inactive)
4,CCCCN(C)C(=O)c1ccc2c(c1)N(CC)C(=O)c1ccccc1S2(=O)=O,18% (inactive)
5,O=C(Cn1nc(C(F)(F)F)c2c1CCC2)NCc1ccc(F)cc1,25% (active)
6,O=S(=O)(Nc1ccc2nc(-c3ccco3)[nH]c2c1)c1ccccc1,-1.24% (inactive)
7,COc1ccc(Cl)cc1NC(=O)Cn1nc(-c2ccc(C)cc2)n(C)c1=S,-1.73% (inactive)
8,CCCNC(=O)c1cc2c(c(-c3cccc(-c4ccc(C#N)cc4)c3)n1)[C@@H](CCO)N(C(=O)CC)C2,25.5% (active)
9,O=C(c1cc(COc2c(F)cccc2F)on1)N1CCSCC1,-8.58% (inactive)
10,COc1ccc(Cl)cc1NC(=O)CN(C)C(=O)c1cn(-c2ccccc2)nc1-c1cccs1,-12.4% (inactive)
11,CC(C)N1CCc2c(sc(NC(=O)Cc3ccccc3)c2C#N)C1,24.7% (active)
12,CN1CCN(Cc2nc3cc(NC(=O)COc4ccc([N+](=O)[O-])cc4)ccc3n2C)CC1,-3.48% (inactive)
13,Cc1cc(NC(=O)CCS(=O)(=O)c2ccc(F)cc2)no1,-0.17% (inactive)
14,C=CCNC(=O)/C=C/c1ccc(C(C)C)cc1,-7.72% (inactive)
15,O=C(Nc1ccc2ccccc2c1)Nc1ccc2snnc2c1,32.6% (active)
16,CSc1nsc(SCC(=O)Nc2cc(C(=O)O)ccc2C)n1,-5.18% (inactive)
17,O=C(N/N=C/c1ccc(OC(=O)c2ccccc2Cl)cc1)c1ccc(O)cc1,24.1% (active)
18,COc1ccc(CCNc2ncnc3nc[nH]c23)cc1OC,10.8% (inactive)
19,COc1cccc(CNC(=O)CCC2CCCN(C(=O)c3cc(C)[nH]n3)C2)c1 (centres undefined),-15.8% (inactive)
20,Cc1csc(NC(=O)C2CCCN2C(=O)OCC(C)C)n1 (centres undefined),17% (inactive)
21,O=C1OC(c2ccc(Cl)cc2)=N/C1=C\c1cccnc1,32.7% (active)
22,COc1ccc(Cl)cc1NC(=O)CN(C)C(=O)CCCc1c[nH]c2ccccc12,2.49% (inactive)
23,Cc1ccnc(SC2CC(=O)N(c3ccccc3)C2=O)n1 (centres undefined),16.3% (inactive)

row,Structure (SMILES),inhibition
1,O=C(c1ccc(N2CCCC2=O)cc1)N1CCN(c2ccc(C(F)(F)F)cc2[N+](=O)[O-])CC1,44% (active)
2,CCSC1=C(C#N)C(=O)n2c1cc1c2CCCC1,-1.55% (inactive)
3,CCN(CC(=O)NC(C)C)C(=O)CCNC(=O)c1ccc(Cl)cc1,-14.6% (inactive)
4,O=C(C1CCCN(S(=O)(=O)c2ccccc2)C1)N1CCN(c2ccc(F)cc2)CC1 (centres undefined),-2.45% (inactive)
5,CCCCSc1[nH]c(=O)c(C(=O)OCC)cc1C#N,5.2% (inactive)
6,CCN(CC)CCN1C(=O)C2C(C(=O)Nc3ccc(Br)cc3)C3C=CC2(O3)C1C(=O)NC1CCCCC1 (centres undefined),-12.1% (inactive)
7,CCC(=O)Nc1ccccc1C(=O)N1CCN(Cc2ccccc2)CC1,19.3% (inactive)
8,CCOC(=O)C1C(=O)C=C(c2ccc(OC)cc2)CC1c1ccco1 (centres undefined),-9.22% (inactive)
9,O=C(Nc1cccc(Cl)c1)OCc1ccccn1,25.6% (active)
10,O=C(Nc1ccc(Cl)cc1)c1csc([C@@H]2O[C@H](CO)[C@H](O)[C@H](O)[C@H]2O)n1,-8.36% (inactive)
11,c1ccc2c(c1)OCC(CNc1ncnc3nc[nH]c13)O2 (centres undefined),44.4% (active)
12,O=S(=O)(Nc1ccccc1Br)c1cccs1,-11% (inactive)
13,CCC(C)(C(=O)Nc1ccccc1C)N(C(=O)CNC(C)=O)c1ccc(C)cc1 (centres undefined),-1.48% (inactive)
14,CC[C@]12c3[nH]c4ccc(OC)cc4c3CCN1C(=O)C(CC(=O)NCCN1CCOCC1)C[C@@H]2C(=O)N1CCN(C(=O)C2CC2)CC1 (some centres undefined),-4.64% (inactive)
15,CCOc1ccc(NC(=S)N2CCC(N(C)CC3CCCO3)CC2)cc1 (centres undefined),-7.23% (inactive)
16,CCn1ccnc1CN(C)C(=O)c1cc(COc2ccc(Cl)cc2OC)on1,-6.33% (inactive)
17,CC(C)(C)NC(=O)Cn1nnc(-c2ccccc2Cl)n1,-23% (inactive)
18,N#Cc1c(N)sc2c1CCN(C(=O)OCc1ccccc1)C2,-19.6% (inactive)
19,CCO/N=C(/C)c1c(O)cc(-c2ccccc2)n(-c2ccccc2)c1=O,-7.62% (inactive)
20,Cn1c(NCc2cccnc2)nc2cc(-c3ccc(F)cc3)sc2c1=O,-2.34% (inactive)
